Some test systems named below: T-47D breast; BT-549 breast; MDA-MB-435 melanoma; SW-620 colon; MCF7 breast; HCT-116 colon; HCC-2998 colon; KM12 colon.
Experiment in all cases: NCI-60 one-dose screen, 48 h (100 = growth as untreated, 0 = no growth, -100 = all killed)
What all share (conditions): 10 µM unless noted

About 83,000 compounds went through this panel and 20% of them were active in at least one assay; those are over-represented in the sample as a whole.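 Method: cells in 96-well plates; compound added at one concentration; 48 h incubation; percent growth measured; values under 10 scored active.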 A number with no mark means an inactive call. The source made the active and inactive calls.

Consider `O=C(Nc1ccc2[nH]c3ccccc3c2c1)c1ccccc1Cl`, for which the growth with T-47D breast is 43.7%; in the assay on BT-549 breast it was 61.2%; in the assay on MDA-MB-435 melanoma it was -53.1% (active); with SW-620 colon, 28.2%; in the assay on MCF7 breast, 21.8%; in the assay on HCT-116 colon, 25.4%. Moreover, the growth with HCC-2998 colon is 64.3%; with KM12 colon, 24.4%.
For the compound `COc1ccc(Sc2[nH]c(C=O)c3ccccc23)cc1`, the growth with T-47D breast is 57.2%; in the assay on BT-549 breast, -7.47% (active); in the assay with MDA-MB-435 melanoma, -0.922% (active); in the assay on SW-620 colon, 16.1%; in the assay on MCF7 breast it was 57.8%; in the assay with HCT-116 colon, 61.1%. Moreover, the growth in the assay with HCC-2998 colon is 16.3%; in the assay with KM12 colon it was 22%.
With `COc1cccc2nc(Nc3cccc(NC(=O)c4cc(N5CCOCC5)cc(C(F)(F)F)c4)c3)ccc12`, the growth in the assay with T-47D breast was 42.4%; in the assay with BT-549 breast, 78.6%; with MDA-MB-435 melanoma it was 55.3%; in the assay with SW-620 colon it was 95.8%; in the assay on MCF7 breast it was 45.2%; in the assay with HCT-116 colon, 41.9%. In addition, the values for the growth in the assay on HCC-2998 colon and with KM12 colon were 76.9% and 52.3%, respectively.
Take `Cn1c(=O)c2[nH]c(Cc3ccc4c(c3)OCO4)nc2n(C)c1=O`: the growth is 99.8% in the assay with T-47D breast; 103% in the assay with BT-549 breast; 107% in the assay with MDA-MB-435 melanoma; 99.8% in the assay with SW-620 colon; 97.7% with MCF7 breast; 105% with HCT-116 colon. In addition, the growth is 109% in the assay with HCC-2998 colon and 108% in the assay on KM12 colon.
Take `O=c1cc(-c2ccc3c(c2)OCCO3)oc2cc(Cl)ccc12`: the growth in the assay with T-47D breast is 1.86% (active); in the assay with BT-549 breast, 81.4%; with MDA-MB-435 melanoma, 7.43% (active); in the assay with SW-620 colon, 28.6%; in the assay on MCF7 breast, 77.8%; in the assay with HCT-116 colon it was -1.49% (active). The growth with HCC-2998 colon was 66.2%; with KM12 colon, 21.3%.
With `CCOC(=O)C1=C(C)NC(SCc2nnc(-c3ccc(Cl)cc3)o2)=NC1c1ccc(Cl)cc1` (stereo not drawn), the growth with T-47D breast was 49.9%; in the assay with BT-549 breast it was 75.3%; with MDA-MB-435 melanoma it was 69.6%; in the assay on SW-620 colon it was 85.9%; in the assay on MCF7 breast it was 49%; in the assay with HCT-116 colon, 46.2%. In addition, the growth in the assay with HCC-2998 colon is 79.9%; in the assay with KM12 colon it was 69.8%.
Turning to `COc1cc(C2CC(c3ccc(Nc4ccnc5cc(Cl)ccc45)cc3)=NN2c2ccccc2)cc(OC)c1OC` (stereo not drawn), the growth in the assay with T-47D breast is 67.7%; in the assay on BT-549 breast, 82.3%; in the assay on MDA-MB-435 melanoma, 6.36% (active); in the assay on SW-620 colon it was 50.2%; with MCF7 breast, 48%; with HCT-116 colon it was 54.9%. Also, the figures for the growth in the assay with HCC-2998 colon and in the assay on KM12 colon were 67.7% and 47.9%, respectively.
Regarding `C/C(=N\NC(=S)N1CCCCC1)c1ccccn1`, the growth in the assay on T-47D breast is 17.9%; in the assay on BT-549 breast it was 29.4%; in the assay with MDA-MB-435 melanoma it was 14.6%; in the assay on SW-620 colon it was 21.9%; with MCF7 breast, 12.8%; in the assay with HCT-116 colon it was 13.3%. Also, the growth was 34.8% with HCC-2998 colon and 13% in the assay with KM12 colon.
On to `COc1ccc(CCN2COc3c([C@@H](C)CCC=C(C)C)ccc(C)c3C2)cc1OC`, for which the growth in the assay with T-47D breast was -23% (active); in the assay with BT-549 breast, 87.9%; with MDA-MB-435 melanoma, 61.4%; in the assay with SW-620 colon, 40.4%; in the assay with MCF7 breast it was 40.6%; in the assay with HCT-116 colon it was 25.9%. Further, the growth with HCC-2998 colon is -70.3% (active); in the assay with KM12 colon it was 51.8%.
Take `Cc1cc(NC(=O)C2c3ccccc3C(=O)N(CC(C)C)C2c2cccs2)no1` (stereo not drawn): the growth in the assay on T-47D breast is 23.9%; in the assay on BT-549 breast it was -4.46% (active); in the assay on MDA-MB-435 melanoma, -43.8% (active); with SW-620 colon, -57% (active); with MCF7 breast it was 10.4%; in the assay with HCT-116 colon, 0.136% (active). Further, the growth is -45.5% (active) in the assay with HCC-2998 colon and 86.8% with KM12 colon.
`Nc1nc(N)c2c(n1)NC(c1sc(Cl)nc1Cl)CC(c1ccc3c(c1)OCO3)=N2` (stereo not drawn): the growth with T-47D breast was 39.1%; with BT-549 breast it was 27.2%; in the assay with MDA-MB-435 melanoma it was -9.34% (active); with SW-620 colon, 13.2%; in the assay on MCF7 breast it was 26.2%; in the assay with HCT-116 colon, 20.1%. In addition, the growth was 61.2% with HCC-2998 colon and 34.2% in the assay with KM12 colon.
Take `Cc1cc(N=Nc2ccc(-c3ccc(N=Nc4ccc(O)c(C(=O)O)c4)cc3)cc2)c(N)c(N=Nc2ccc(C(=O)O)cc2)c1N`: the growth with T-47D breast is 78.6%; in the assay with BT-549 breast it was 67.3%; with MDA-MB-435 melanoma, 99.5%; with SW-620 colon it was 95.6%; in the assay on MCF7 breast, 97.6%; with HCT-116 colon it was 65.5%. Further, the growth in the assay with HCC-2998 colon is 87.7%; in the assay with KM12 colon it was 92.1%.
For the compound `Nc1nc(N)c2cc(CNc3ccc(Cl)c(Cl)c3)ccc2n1`, the growth in the assay with T-47D breast was -52.6% (active); in the assay with BT-549 breast it was 59.1%; with MDA-MB-435 melanoma it was -1.48% (active); with SW-620 colon, -80.3% (active); in the assay on MCF7 breast, -74.8% (active); in the assay on HCT-116 colon it was -88.8% (active). Besides, the values for the growth in the assay with HCC-2998 colon and with KM12 colon were -70.3% (active) and -15.9% (active), respectively.
On to `CC1=NOCC(=O)N1`, for which the growth in the assay with T-47D breast is 99.1%; in the assay with BT-549 breast, 104%; with MDA-MB-435 melanoma, 100%; in the assay with SW-620 colon it was 103%; in the assay with MCF7 breast, 98.6%; in the assay on HCT-116 colon, 98.5%. In addition, the growth in the assay on HCC-2998 colon was 116%; in the assay with KM12 colon, 107%.
On to `CCCCCNCCCCCNc1cc(OC)cc2cccnc12`, for which the growth in the assay on T-47D breast is 68.1%; with BT-549 breast, 69.2%; in the assay on MDA-MB-435 melanoma, 103%; with SW-620 colon, 90.9%; in the assay with MCF7 breast, 50.6%; in the assay with HCT-116 colon, 63.5%. The growth was 93.4% in the assay with HCC-2998 colon and 103% in the assay with KM12 colon.
As to `CC1(C)C2CCC(O)(C(=O)O)C1C2` (stereo not drawn), the growth was 96.1% in the assay on T-47D breast; 104% in the assay on BT-549 breast; 99.1% with MDA-MB-435 melanoma; 115% in the assay on SW-620 colon; 95.7% in the assay on MCF7 breast; 117% with HCT-116 colon. The growth in the assay with HCC-2998 colon and in the assay with KM12 colon was 118% in each case.

These data come from PubChem BioAssay (NCI).
